Screen size: about 69,000 compounds; about 8,600 (12%) showed an effect of 50% or more. This is one part of a sample in which strong results are shown more often than they occur.

In the assay the test system is Plasmodium berghei. Description: Screen against P. berghei liver stage (PbLuc), transformed with Luciferase, at 10uM. It is filed as functional, HepG2. To be noted: tested at 10 uM.
On to `CS(=O)(=O)N1C[C@H]2CC[C@@H](C1)N(C(=O)Cn1ccc3ccccc31)C2`, for which the INHIBITION is reported as -7.98%.
The figure for `Cc1ccc(C(=O)N2CCCN(Cc3cscn3)CC2)o1` is 7.67%.
As to `CC1c2ncc(Cn3cccn3)n2CCN1c1ncccn1` (stereo not drawn), the INHIBITION is listed as 23.1%.
Consider `COCC(=O)N1C[C@H](N(C)Cc2cncnc2)[C@H]2OCCC[C@H]21`, for which the INHIBITION came to 64.7%.
As for `CN(C)CCNC(=O)c1sccc1N(C)S(=O)(=O)c1ccc(Cl)cc1`, the INHIBITION is on record as 54%.
Take `CC(=O)N1CCN(C(=O)CCCc2nc(C(C)C)no2)CC1`: the INHIBITION stood at -8.61%.
Consider `Cc1ccc(CN2CCOC3(CCCN(c4cccc(F)c4)C3)C2)o1` (stereo not drawn), for which the INHIBITION is on record as 81.2%.
`CC[C@H]1CN(C(=O)c2cnc(N3CCN(C)CC3)nc2C)CC[C@@]1(C)O`: the INHIBITION stood at 1.93%.
Turning to `CC(C)N(C)Cc1n[nH]c2c1CCN(C(=O)c1cc[nH]n1)C2`, the INHIBITION is reported as 8.03%.
The figure for `CC(C)CN1CCn2nc(CNc3ncnc4[nH]cnc34)cc2C1` is 33%; for `Cc1ccc2c(c1)C1(CC2)CCN(CC(=O)O)CC1` it is 19.5%; for `Cc1nc(O)cc([C@@H]2CN(C(=O)C3CC3)C[C@H]2c2ccccc2F)n1` it is 60.55%.
The figure for `COc1ncc(C2(O)CCN(Cc3cccc(F)c3F)CC2)c(OC)n1` is 44.1%; for `Cc1nc(N2CCCC2)ncc1C(=O)Nc1ccc(Br)cc1` it is -10.2%; for `Cc1nc(CC2CCCN(Cc3nc4ccccc4c(=O)[nH]3)C2)no1` (stereo not drawn) it is 45.2%.
For `O=C(C1CC1)N1CCC2(CC1)CNc1ccc(F)cc12`, the INHIBITION worked out at 8.85%.
On to `Cc1nc(CN2CCC(c3nc4cc(Cl)ccc4o3)CC2)oc1C`, for which the INHIBITION is -6.88%.
In the case of `CCN1C(=O)C(c2ccccc2)CC12CCN(CCO)CC2` (stereo not drawn), the INHIBITION is given as 19.8%.
The value for `Cc1ccnc(NCCSc2nccn2C)n1` was 65.6%; that for `CN1C(=O)COc2ccc(C(=O)Cn3cnc4ccsc4c3=O)cc21` was 47.9%.
The value for `Cc1nc(CN2CCCN(C(=O)c3c(C)oc(C)c3C)CC2)cs1` was -4.16%; that for `CNC(=O)C1CN(Cc2cc(C)on2)CCN(C2CCOCC2)C1` (stereo not drawn) was -3.94%.
With `CN1CCC(C)(CN(C)Cc2ccc(CCC(C)(C)O)cc2)C1` (stereo not drawn), the INHIBITION is reported as 32.4%.
As for `O=c1cc(Cn2ccnc2)nc2n1CCCN(Cc1ccncc1)C2`, the INHIBITION was -32%.
For `CCn1c(CN(C)Cc2cnc(C)s2)nc2cc(F)ccc21`, the INHIBITION was -2.09%.
The value for `COCCN1CCC(C)(c2cc(O)[nH]n2)CC1` was 9.05%; that for `CC(=O)N1CCCC1c1nc(N(C)C)ncc1-c1ccccc1` (stereo not drawn) was 1.62%.
Take `Cn1ccnc1CNC(=O)Nc1ccc(OC2CCC2)c(F)c1`: the INHIBITION is listed as 18%.
The figure for `Cc1cc(C(=O)N(C)C)nc(C2(C)CCCN2c2ccnc(C)n2)n1` (stereo not drawn) is -41.025%; for `CCN1CC2(CCC1=O)CCN(Cc1nncn1C)CC2` it is 17%.
As for `CCN1CC2(CC1=O)CN(Cc1ccc(C)o1)CCN(C(=O)C(C)C)C2` (stereo not drawn), the INHIBITION was determined as 42.5%.
The value for `COc1ncccc1CN1CCn2c(C(=O)N3CCCC3)cnc2C1` was 7.24%.
The value for `CCN(C(=O)C1CC1)C(c1cccnc1)c1ccc2c(c1)CCO2` (stereo not drawn) was 21.8%; that for `N#Cc1ccccc1CN1C[C@H]2CC[C@@H](C1)N(CC1CCC1)C2=O` was 42.6%; that for `CNCc1ccc([C@@H]2CN(C(C)=O)C[C@H]2C(=O)N(C)C)cc1` was 35.55%.
In the case of `CN(Cc1cccc(-n2cccn2)c1)Cc1c[nH]cn1`, the INHIBITION is on record as 35.05%.
Regarding `CC1CCN(c2cncc(CCC3CCCN3)n2)CC1` (stereo not drawn), the INHIBITION is on record as 35.8%.
The value for `O=C(CCC(F)(F)F)N1CCCC2(CCC(=O)N(CC3CC3)C2)C1` (stereo not drawn) was 59.4%.
Regarding `Cc1nn(C)c(C)c1S(=O)(=O)NCC(C)(O)c1ccc2c(c1)OCO2` (stereo not drawn), the INHIBITION turned out to be 34.3%.
The figure for `CCOCC1CN(C(=O)COc2ccccc2)Cc2cn(C)nc21` (stereo not drawn) is 5.96%; for `COc1ccccc1S(=O)(=O)Nc1cnc(O)cc1C` it is -13.6%.
Regarding `CN1CCOC(CNCc2ccc(OCc3ccccn3)cc2)C1` (stereo not drawn), the INHIBITION is recorded as -38.7%.
On to `CC(c1cccs1)N(C)Cc1cnc(-c2ccccn2)nc1` (stereo not drawn), for which the INHIBITION was found to be 66.5%.
In the case of `COCCO[C@H]1CCN(C(=O)c2ccno2)[C@H]1Cc1ccncc1`, the INHIBITION is reported as 18.3%.
As to `CCCS(=O)(=O)N1C[C@@H](OCc2ccncc2)[C@H]2OCCC[C@H]21`, the INHIBITION was -7.2%.
In the case of `NS(=O)(=O)c1ccc(NCc2ccccc2F)cc1C(F)(F)F`, the INHIBITION came to 82.3%.
The figure for `CCc1cnc(CN(C)C(=O)NC2CCN(c3ccccc3)C2)s1` (stereo not drawn) is -53.7%; for `CC(C1CC1)N(C)C(=O)CCn1cccn1` (stereo not drawn) it is 49%.
Take `CCOC(=O)CC(NC(=O)c1cn(Cc2ccccc2F)nn1)C(C)C` (stereo not drawn): the INHIBITION came out at 72.6%.
Take `Cc1ccc(NC(=O)N2CCCC(O)C2)c(Br)c1` (stereo not drawn): the INHIBITION was -86.5%.
On to `O=C(Cc1ccc2c(c1)CCCC2)NCCc1ccccn1`, for which the INHIBITION was determined as 70.7%.
For `Cc1[nH]/c(=N\C(=O)c2csc(NCC(C)C)n2)sc1C`, the INHIBITION amounted to 89.6%.
`O=S(=O)(Cc1ccccc1)NCC1CCCN(Cc2cccs2)C1` (stereo not drawn): the INHIBITION stood at 48.1%.
As for `FC(F)(F)c1ccccc1CCC1CCCN(Cc2cscn2)C1` (stereo not drawn), the INHIBITION came out at 76.7%.
The figure for `COCc1ccc(C(=O)N2CCC(c3cc4ncc(C)nc4[nH]3)C2)cc1` (stereo not drawn) is 20.8%; for `CSCc1cccc(S(=O)(=O)N2CCC(C)CC2)c1` it is 32.4%; for `c1cc(CN2CCOCC3(CCN(CC4CCOCC4)CC3)C2)ccn1` it is 39.2%.
Take `O=C(Cn1ncc2ccccc21)Nc1ccnn1CC1CCOC1` (stereo not drawn): the INHIBITION was 36.5%.
`CCOc1ccc(CNC(C)c2ccc3[nH]c(=O)[nH]c3c2)cc1` (stereo not drawn): the INHIBITION is recorded as 4.71%.
Consider `CN(C)CCOCC1CN(Cc2ccccn2)Cc2nnn(C)c21` (stereo not drawn), for which the INHIBITION worked out at -2.35%.
For `CC1CN(C(=O)CN(Cc2ccccc2Cl)C2CCCC2)CCO1` (stereo not drawn), the INHIBITION was -0.219%.
The value for `Cc1cc(N2CCc3c(ncn3C)C2)nc(N)n1` was -14.9%.
Turning to `CN1CC[C@H](c2ccccc2)[C@@H]2[C@H]1CCCCN2C(=O)c1cnccn1`, the INHIBITION is 57.4%.
Take `Cc1ccc(-c2n[nH]cc2CNCCn2cccn2)o1`: the INHIBITION is recorded as 77.6%.
For `COc1c(CNC2CCc3c(F)cccc32)c(C)nn1C` (stereo not drawn), the INHIBITION is recorded as -16%.
Regarding `Cc1ccoc1C(=O)NC1CCN(Cc2ccccc2F)CC1`, the INHIBITION is listed as 44.1%.
In the case of `Cc1nccn1CCC1CCN(c2ncccn2)CC1`, the INHIBITION is reported as 48.5%.
As to `O=C(Cc1cccs1)N1CC[C@H]2[C@H]1CCN2Cc1cccnc1`, the INHIBITION was -25.8%.
Turning to `CCCN1CCC(CC(=O)N(C)C(C)c2cncs2)CC1` (stereo not drawn), the INHIBITION is given as 6.33%.
Consider `CN1CCOC(CNCc2coc(-c3cccc(F)c3)n2)C1` (stereo not drawn), for which the INHIBITION amounted to 57.8%.
Regarding `COCC1CN(Cc2ccoc2)Cc2nnn(C)c21` (stereo not drawn), the INHIBITION is reported as -6.21%.
The figure for `COc1cccc2ccc(CN3CCN(c4ncccn4)CC3)nc12` is 39.8%; for `O=C(c1cnc[nH]1)N1CCC(Oc2cccnc2)CC1` it is 55.9%.
The figure for `CC(=O)N1CCOC(c2nc(N(C)C)ncc2-c2cccc(F)c2)C1` (stereo not drawn) is 9.93%; for `COc1ccc(Br)cc1SCCS(C)(=O)=O` it is 29%.
In the case of `CCC1CCCN(Cc2nc(N)c3ccccc3n2)C1` (stereo not drawn), the INHIBITION is 36.75%.
As to `CCc1nc(CN(C)C2CCN(CCn3cccn3)C2)no1` (stereo not drawn), the INHIBITION is listed as 14.1%.
For the compound `CC(NC(=O)N1CCN(c2nccs2)CC1)c1nncn1C` (stereo not drawn), the INHIBITION is on record as -15.5%.
As for `CC(=O)Nc1ccc2c(c1)C1(CCOCC1)C(=O)N2c1ccsc1`, the INHIBITION was 58.7%.
`Cc1cnn(CCNCc2cc(-c3ccccc3)no2)c1`: the INHIBITION came to 20.4%.
With `O=c1n(Cc2cccc(F)c2)nc2ncccn12`, the INHIBITION came to -31.7%.
`CC(NCc1ccsc1)c1ccc(OCc2nccn2C)cc1` (stereo not drawn): the INHIBITION is recorded as 69.5%.
With `COCCNC(=O)Cn1cc(NC(=O)c2cccc(Cl)c2Cl)cn1`, the INHIBITION is given as -3.83%.
With `N#Cc1ccc(Cl)cc1NCC1CCOC1` (stereo not drawn), the INHIBITION turned out to be -10.5%.
For the compound `CC(NC(=O)Cc1ccccc1F)C(=O)N1CCS(=O)(=O)CC1` (stereo not drawn), the INHIBITION is on record as 49.4%.
For the compound `CCOC1CC2(CCN(C(=O)Cc3ccccn3)CC2)C1`, the INHIBITION was found to be 31.2%.
Regarding `CN(CCO)c1ncc(-c2ccc(NC(=O)[C@@H]3CCCCN3)cc2)cn1`, the INHIBITION worked out at -4.82%.
`O=C(C1CC(F)(F)C1)N1C[C@@H]2CN(Cc3ccsc3)CCO[C@@H]2C1`: the INHIBITION came out at 41.6%.
As for `COC[C@@H]1CCC[C@@]12CN(C(=O)N(C)C)CCO2`, the INHIBITION is 28.5%.
As to `O=C(C1CCCC1)N1CC2(CCN(C3COC3)C2)Cc2ccccc21` (stereo not drawn), the INHIBITION is 10.1%.
The figure for `c1cnc(N2CCOCC3(CNCCO3)C2)nc1` (stereo not drawn) is 22.2%.
Take `CC(NC(=O)NCCC1=CCCCC1)c1nncn1C` (stereo not drawn): the INHIBITION is given as 15.7%.
With `CN(C)CC1CN(Cc2ccsc2)Cc2nccn2C1` (stereo not drawn), the INHIBITION came out at 31.8%.
With `COc1cc(C2CC(=O)c3c(O)cc(O)cc3O2)ccc1O` (stereo not drawn), the INHIBITION was -17.1%.
For `CC(Cn1cccn1)NC(=O)NCc1ccc(OC2CCCC2)nc1` (stereo not drawn), the INHIBITION is reported as 54.4%.
The figure for `Cc1cc(-c2cc(N)c(=O)n(CC(=O)NC3CCCC3)n2)c(C)o1` is 18.27%; for `O=C(CC1CC1)N1CCC2(CCCN(c3ncccn3)C2)CC1` it is 52%; for `CCc1n[nH]c(C2CN(C(=O)Cc3cccs3)CCO2)n1` (stereo not drawn) it is -33.7%.
Regarding `CCCOc1ccccc1C(N)CC(C)C` (stereo not drawn), the INHIBITION came to 80.9%.
Turning to `CCN1CCO[C@@H]2CN(C(=O)c3cocn3)C[C@@H]2C1`, the INHIBITION is on record as 18.7%.
The figure for `COc1cc(NC(=O)NCC2CCCO2)cc(OC)c1OC` (stereo not drawn) is 29.8%; for `N#Cc1cccnc1Oc1cc(F)c(CN2CCCC2)c(Cl)c1` it is 11.4%.
Take `Cc1cc(C)c(NC(=O)Nc2cnn(CC(O)CN(C)C)c2)c(C)c1` (stereo not drawn): the INHIBITION is recorded as 35.4%.

Values taken from ChEMBL document CHEMBL4513216, “Probing the Open Global Health Chemical Diversity Library for Multistage-Active Starting Points for Next-Generation Antimalarials” (ACS Infect Dis, 2020).
